Compound activity as filed in PubChem.
This is a sample that favours compounds with a hit; in the whole collection about 2.4% have one here.
D2 ag-1: HTS Assay for Allosteric Agonists of the Human D2 Dopamine Receptor: Primary Screen for Agonists. D(2) dopamine receptor (Homo sapiens), P14416. HEK293 T-REx D2 cells, calcium flux agonist mode. activation, % at 2 µM. 0.53% of 340,000 active;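 active means activation over 3 SD above normal in the single-dose calcium agonist read, cut at about 30% in these data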; further: 0% is about no effect
Target sequence (P14416 whole entry, looked up): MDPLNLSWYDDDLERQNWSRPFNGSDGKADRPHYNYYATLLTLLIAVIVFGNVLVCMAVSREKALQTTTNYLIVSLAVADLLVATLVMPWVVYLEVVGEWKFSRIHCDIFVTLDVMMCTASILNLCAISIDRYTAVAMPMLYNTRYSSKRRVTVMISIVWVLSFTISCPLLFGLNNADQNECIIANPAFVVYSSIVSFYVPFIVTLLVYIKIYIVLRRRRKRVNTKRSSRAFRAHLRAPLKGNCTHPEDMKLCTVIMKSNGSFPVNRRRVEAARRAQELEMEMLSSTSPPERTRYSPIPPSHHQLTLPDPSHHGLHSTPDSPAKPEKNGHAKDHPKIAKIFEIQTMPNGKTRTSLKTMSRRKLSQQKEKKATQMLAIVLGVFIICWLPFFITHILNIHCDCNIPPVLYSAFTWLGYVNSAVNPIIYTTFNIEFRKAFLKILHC
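Tetracycline-induced HEK293 T-REx cells with force-coupled D2 receptor, plated overnight at 30 C, loaded with no-wash calcium dye. After a 10 s baseline, compound was pin-added and calcium flux read kinetically for 180 s; calcium rises flagged agonists.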
D2 antagonist: HTS Assay for Allosteric Antagonists of the Human D2 Dopamine Receptor: Primary Screen for Antagonists | HEK293 TREx D2 cells, calcium flux, dopamine EC80 | inhibition, % at 10 µM | 2% of 340,000 active | AID 485344, 2010; in the data active means inhibition above about 30%; inactive means below that, where a call was filed; further: 0% is about no effect
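In this primary screen, negative modulation is detected by tracking calcium flux after an EC80 dopamine challenge in inducible HEK293 T-REx D2 cells preexposed to test compound for 180 s.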
D2 PAM-1: HTS Assay for Positive Allosteric Modulators of the Human D2 Dopamine Receptor: Primary Screen for Potentiators; D(2) dopamine receptor (Homo sapiens), P14416; HEK293 T-REx D2, calcium flux, EC20 dopamine potentiation; potentiation, % at 10 µM; 0.34% of 340,000 active; AID 485347, 2010;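 active means potentiation over 3 SD above the plate norm, cut at about 30% in these data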; further: 0% is about no effect
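Potentiation of an EC20 dopamine calcium response measured kinetically over 180 s, after a preceding 180 s compound-only read flagging agonists. Cells: inducible Hek293 Trex D2 line, 4000/well, cultured overnight at 30 C before dye loading.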
D2 PAM-2: Beta-Arrestin HTS for Positive Allosteric Modulators of the Human D2 Dopamine Receptor: Potentiators; DiscoveRx D2 beta-arrestin cells, luminescence, 90 min; 100% = 57 uM dopamine signal; potentiation, % (no concentration beside the values); 0.23% of 360,000 active; AID 624464, 2012; in the data active means potentiation above about 50%
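PathHunter D2 cells, attached overnight at 37 deg C, received compound in DMSO plus dopamine at EC20 (50 nM final) for 90 min at 37 deg C. Beta-arrestin recruitment was read as luminescence after 1 h with detection reagent at ambient temperature.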
D2 ag-2: Beta-Arrestin HTS for Positive Allosteric Modulators of the Human D2 Dopamine Receptor: Agonists; D(2) dopamine receptor (Homo sapiens), P14416; DiscoveRx PathHunter D2 beta-arrestin, luminescence, 90 min; 100% = 57 uM dopamine signal; activation, % (no concentration beside the values); 0.084% of 360,000 active; AID 624465, 2012; in the data active means activation above about 40%
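Agonist mode: compounds alone added to overnight-plated D2 PathHunter cells for 90 min at 37 C, with 57 uM final dopamine (EC100) defining full response. Beta-arrestin recruitment detected by chemiluminescent reagent, read after 1 h at ambient temperature.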
Active calls of the source: *; ? = inconclusive; . = no result shown.

SMILES	D2 ag-1	D2 antagonist	D2 PAM-1	D2 PAM-2	D2 ag-2
Cc1ccccc1NC(=O)Cc1nc(COC(=O)COc2ccccc2C(C)C)cs1	2	29	5	-1	-3
O=C(Nc1nnc(-c2ccccc2Cl)o1)c1nc2ccccc2s1	39*	8	-17	-7	-3
CN(Cc1ccccc1)C(=O)c1ccc(NC(=O)Cc2ccc(NC(=O)C3CCN(C(=O)C4CCC4)CC3)cc2)cc1	.	.	.	.	-1
CN1/C(=C/C=C(/C#N)C(N)=O)C(C)(C)c2ccccc21	.	.	.	-19	-7
CC(C)OP(=O)(OC(C)C)C(Nc1cccc(C(=O)O)c1)c1ccccc1 (stereo unspecified)	0	3	-11	-2	0
Clc1ccc(OCCN2CCCCC2)cc1Cl	0	103*	-26	-31	-2
COc1ccc(NC(=O)c2cccs2)cn1	0	9	-7	-4	-5
O=C(CSc1nnc2ccccn12)NNC(=O)c1ccccc1F	.	.	.	-10	1
COc1ccc(-c2noc(-c3ccc(N4CCCC4)c([N+](=O)[O-])c3)n2)cc1	-1	.	6	.	.
COc1cccc(C2C3=C(CC(C)(C)CC3=O)Nc3n[nH]c(C)c32)c1 (stereo unspecified)	11	-8	31*	-10	1
Cc1c(C(=O)Oc2ccc(Br)cc2)sc2ncn(Cc3ccccc3F)c(=O)c12	0	.	-1	.	.
COc1ccc(CNC(=O)COC(=O)c2n[nH]c3ccccc23)cc1OC	1	30*	5	-6	1
O=C(CCCCCNC(=O)N1CCn2c1nc1ccccc12)NCCc1ccccc1	1	-6	0	-2	3
CCOC(=O)C1=C(C)NC(=S)N(C(C)=O)C1c1ccccc1 (stereo unspecified)	0	32*	-1	-3	-1
COc1ccc(-c2nnc(SCC(=O)NNC(=O)c3ccc(C)cc3)o2)cc1	0	5	-1	6	0
C=CCOC(=O)c1cc(-c2ccc(/C=C3\C(=O)NC(=O)C(C#N)=C3C)o2)ccc1Cl	0	-14	-4	2	-1
CC(=O)N1CCN(S(=O)(=O)c2cccc(C(=O)Nc3ccc(C)cn3)c2)CC1	0	-2	2	3	1
COc1cccc(S(=O)(=O)Nc2cccc(C(=O)N3CCOCC3)c2)c1	0	36*	1	-17	-4
CCC(C)c1ccccc1N1CC(C(=O)N2CCN(S(=O)(=O)c3cccc([N+](=O)[O-])c3)CC2)CC1=O (stereo unspecified)	1	36*	-8	8	4
CCOc1ccccc1NC(=O)CCc1c(C)nc2c(c(C)nn2-c2ccccc2)c1C	0	.	-3	.	.
COc1ccc(N2CCN(c3ccc4nnc(CCC(=O)Nc5ccc(C)cc5)n4n3)CC2)cc1	0	34*	8	-8	-5
COc1ccc(CCNC(=O)c2cc(=O)[nH]c3ccc(S(=O)(=O)N4CCCCC4C)cc23)cc1OC (stereo unspecified)	3	.	15	.	.
Cc1ccccc1/C(N)=N/OC(=O)/C=C/c1ccccc1	0	7	0	87*	?
O=C(CN1CCCCCC1)Nc1ccc(Br)cc1	2	77*	-23	-19	7
COc1cccc(CNCc2cccc(Br)c2)c1OC	1	36*	-10	-15	7
SMILES	D2 ag-1	D2 antagonist	D2 PAM-1	D2 PAM-2	D2 ag-2
c1ccc(-c2csc(=Nc3cccnc3)n2CC2CCCO2)cc1 (stereo unspecified)	-1	30*	1	-17	-2
Cc1ccc(N2C(=O)c3cccc4c(N)ccc(c34)C2=O)c2cccnc12	84*	-13	-13	-8	-1
N/C(=N\OC(=O)c1ccc(OCC(F)(F)F)nc1)c1ccc(Cl)cc1	0	30*	4	53*	?
O=c1[nH]nc(CNc2ccc(O)cc2)c2ccccc12	1	-17	16	71*	14
CCOC(=O)c1c(C)[nH]c(C)c1S(=O)(=O)N(C)CC(=O)Nc1ccc(C)cc1C	0	.	-3	.	.
CN(C)Cc1c(O)ccc2cc(-c3nc4ccccc4n3C)c(=O)oc12	20	14	4	-2	3
O=C(C1CCC1)N1CCc2cc(S(=O)(=O)NCCN3CCN(c4ccccc4F)CC3)ccc21	68*	53*	-18	-4	?
C=CCNCCOc1ccc(C)cc1[N+](=O)[O-]	0	46*	-31	-8	-4
COC(=O)c1ccccc1S(=O)(=O)NNC(=O)Nc1ccccc1	0	-2	3	-2	3
CC1(C)CC=CC(COC(=O)c2ccccc2C(=O)O)C1 (stereo unspecified)	.	.	.	-5	-1
Cc1sc(N2CCN(S(=O)(=O)c3ccc4c(c3)NC(=O)CO4)CC2)nc1-c1ccccc1	-2	16	-1	-8	-4
COc1ccc(C(=O)NCc2ccccc2CN2CCCC2)cc1S(=O)(=O)N1CCOCC1	0	45*	-23	-17	-7
COc1ccc(NC(=O)CCOc2ccccc2)c(OC)c1	-1	36*	8	18	-3
COc1ccc(CN2CCN(C(=O)c3cccs3)CC2)cc1	81*	95*	-23	5	9
O=C(CN1C(=O)c2ccccc2C1=O)N1CCCCC1	1	-14	3	-1	-4
CCN(CC)CCCNC(=O)c1cc2c(-c3cccc(OC)c3)nn(C)c2s1	0	-28	-2	-49	0
COc1ccc(OC)c2sc(N(Cc3cccnc3)C(C)=O)nc12	1	.	8	.	.
CC(C)Oc1ccc(C2CC(=O)N(c3ccc(N(C)C)cc3)C2=O)cc1 (stereo unspecified)	0	34*	-6	-2	-3
CC(=O)N1CCc2cc(S(=O)(=O)NC(C(=O)Nc3ccc(C)cc3C)C(C)C)ccc21 (stereo unspecified)	-1	.	-5	.	.
COc1ccc(/C(C)=N/NC(=O)c2nnn(-c3nonc3N)c2-c2ccccc2)cc1	31*	6	17	-5	-1
Cc1c[nH]c2cccc(OCC(CNC(C)(C)C)OC(=O)c3ccccc3)c12 (stereo unspecified)	0	70*	-19	-18	-4
Cc1cc(NC(=O)C2CCN(S(=O)(=O)Cc3ccccc3)CC2)ccc1-n1cnnn1	1	30*	1	6	-2
O=C(Nc1ccc(OC(F)(F)F)cc1)N1CCc2nc(NCc3cccc(Oc4ccccc4)c3)ncc2C1	.	.	.	0	11
CCCCOc1ccccc1C(=O)Nc1nonc1-c1ccccc1	1	.	-18	.	.
Cc1cc2nc(C3CCCN(C(=S)Nc4ccccc4)C3)[nH]c2cc1C (stereo unspecified)	-1	31*	7	-8	0
Cn1cc(S(=O)(=O)N2CCCCCC2)cc1C(=O)Nc1ccc(Cl)c(C(F)(F)F)c1	0	.	11	.	.
